Measurements: PubChem BioAssay AID1851 (National Center for Advancing Translational Sciences (NCATS), 2009)
Where “and” joins values, the source holds several entries; their conditions need not be identical. Equal entries are not always repeated. Hit rate of the full screen: of about 16,000 compounds, about 5,800 (36%) were called active. Roughly 23% stayed inconclusive and do not appear here. Calls follow the shape of the dose curve; as a rule, active = well fitted curve in the direction sought with a large enough effect; inconclusive = small, poorly fitted or top-dose-only effect, or effect the other way; inactive = no such curve, though single readings can be large or run the other way. The list shows a part of the results. More than one record can exist for a structure, and the calls need not agree.
% is scaled to controls: 0 for no effect and ±100 for the full control effect.

The molecules below were run against Cytochrome P450 2C19 (Homo sapiens) (UniProt P33261) (assay: Cytochrome panel assay with activity outcomes). Conditions: recombinant CYP, pro-luciferin dealkylation, luminescence, p450-cyp2c19; series mostly up to 57.1 µM.
Sequence of Cytochrome P450 2C19 (Homo sapiens) (P33261 whole entry, looked up): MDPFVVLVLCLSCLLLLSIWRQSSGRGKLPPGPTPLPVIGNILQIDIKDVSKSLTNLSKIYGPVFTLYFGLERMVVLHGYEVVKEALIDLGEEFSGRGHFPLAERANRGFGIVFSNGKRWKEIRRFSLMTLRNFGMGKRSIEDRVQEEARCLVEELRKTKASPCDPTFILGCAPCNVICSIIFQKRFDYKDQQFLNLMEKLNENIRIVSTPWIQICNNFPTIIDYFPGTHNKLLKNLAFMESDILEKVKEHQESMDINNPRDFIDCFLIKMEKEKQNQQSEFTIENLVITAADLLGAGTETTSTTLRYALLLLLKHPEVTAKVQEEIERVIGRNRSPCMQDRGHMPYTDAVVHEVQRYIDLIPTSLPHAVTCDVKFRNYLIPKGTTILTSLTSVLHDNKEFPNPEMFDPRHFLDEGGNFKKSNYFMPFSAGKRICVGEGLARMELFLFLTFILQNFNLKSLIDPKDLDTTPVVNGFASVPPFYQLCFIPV
For CCNC(=O)O/N=C(\C)c1sc(-c2ccccc2)nc1C, the AC50 was 11.2 µM (active). In the case of COc1ccc(C[C@H]2c3cc(OC)c(OC)cc3CCN2C)cc1OC, the AC50 is reported as “inactive”. COc1cc(CN2CCN(C(=O)COc3ccccc3)CC2)cc(OC)c1OC was tested, and the AC50 was “inactive”. In the case of CCOC(=O)[C@@H]1[C@@H]2c3ccccc3-c3ccccc3[C@H]2C[C@H]1O, the AC50 is reported as 2 µM (active). With CC1=C2C(=O)[C@@H]3[C@@H](CC=C4C[C@@H](O)CC[C@@]43C)[C@H]2CC[C@@]12O[C@H]1C[C@H](C)CN[C@H]1[C@@H]2C the activity, negative = inhibition was 15.9% [at 11.4 µM] (inactive). N[C@H](Cn1ccc(=O)[nH]c1=O)C(=O)O was tested, and the AC50 was “inactive”. NC[C@H](CC(=O)O)c1ccc(Cl)cc1 was tested, and the AC50 was 2.51 µM (active). For Cc1ncsc1CCCl, the AC50 was 7.94 µM (active). With COc1cc([C@@H](O)CN)ccc1O the AC50 was “inactive”. For NC[C@H](O)c1ccc(O)cc1, the AC50 was “inactive”. For COc1ccc(CNC(=O)/C=C\c2ccc3[nH]cc(CCN(C)C)c3c2)cc1, the AC50 was “inactive”. For CCN1C[C@@]2(COC)CC[C@H](OC)[C@]34[C@@H]1[C@]1(OCO[C@@]15C[C@@H](OC)C1C[C@H]3[C@H]5[C@@H]1OC)[C@H](O)[C@@H]24, the AC50 was “inactive”. With NCCc1c[nH]c2ccc(O)cc12 the AC50 was “inactive”. With COCOc1ccc(Br)cc1C(=O)/C=C\c1ccc2c(c1)OCO2 the AC50 was 0.0631 µM (active). For Nc1nnnn1CCO, the activity, negative = inhibition was 28.1% [at 11.4 µM] (inactive). O[Si@](CCCN1CCCCC1)(c1ccc(F)cc1)C1CCCCC1 was tested, and the AC50 was “inactive”. In the case of CN1[C@@H]2CC[C@H]1CC(O[C@@H](c1ccccc1)c1ccc(Cl)cc1)C2 (some centres undefined), the AC50 is reported as “inactive”. With O=C1C=CC(=O)c2c1ccc1c2ccc2ccccc21 the AC50 was 1.58 µM (active). For N[C@@H](Cn1ccc(=O)n(Cc2ccc(C(=O)O)cc2)c1=O)C(=O)O, the AC50 was “inactive”. With NC(N)=NN=Cc1c(Cl)cccc1Cl the activity, negative = inhibition was 27.6% [at 25.6 µM] (inactive). With CCc1cc2c(nc1CC)CCN(CC/C(C)=N/OC)C2 the activity, negative = inhibition was 6.29% [at 11.4 µM] (inactive). For O=C(CCCN1CCC2(CC1)C(=O)NCN2c1ccccc1)c1ccc(F)cc1, the AC50 was “inactive and 6.31 µM (active)”. In the case of CN(C(=O)Cc1ccc(Cl)c(Cl)c1)[C@H](CN1CCCC1)c1ccccc1, the AC50 is reported as 0.316 µM (active). C=CCN1C[C@@H](C)N([C@H](c2ccc(C(=O)N(CC)CC)cc2)c2cccc(OC)c2)C[C@H]1C was tested, and the AC50 was “inactive”. For CN(C)CS/C(N)=N/[C@H](O)C(Cl)(Cl)Cl, the activity, negative = inhibition was -3.05% [at 11.4 µM] (inactive). With CC[C@H](C(=O)[C@H](C)[C@H](O)[C@H](C)CCc1ccc(C)c(O)c1C(=O)O)[C@H]1O[C@](CC)([C@@H]2CC[C@@](O)(CC)[C@H](C)O2)C[C@H]1C the AC50 was “inactive”. With CCCCN1C(=O)/C(=C\c2ccco2)C(=O)N(CCc2ccccc2)C1=O the AC50 was 10 µM (active). For CC(=O)OCC1=C(C(=O)[O-])N2C(=O)[C@@H](NC(=O)CCC[C@@H](N)C(=O)[O-])[C@@H]2SC1.[Zn+2], the AC50 was “inactive”. Cc1cc(OCC(=O)OC(C)C)c2c3c(c(=O)oc2c1)CCCC3 was tested, and the AC50 was 3.55 µM (active). With C[C@H](N)Cc1c[nH]c2ccc(OCc3cccs3)cc12 the AC50 was “inactive”. In the case of C[N+]1(C)[C@@H]2CC[C@H]1CC(OC(=O)c1c[nH]c3ccccc13)C2 (some centres undefined), the AC50 is reported as “inactive”. For CC(=O)[C@@H]1CC[C@@H]2[C@@H]3CCC4=CC(=O)CC[C@@]4(C)[C@H]3CC[C@]21C, the AC50 was “inactive”. CCCN1CCc2cccc3c2[C@@H]1Cc1ccc(O)c(O)c1-3 was tested, and the AC50 was “inactive”. In the case of CSC([N-]/N=C/c1cccc(C)n1)=[S]=[Cu].CS[C@H]([S-])[N-]/N=C/c1cccc(C)n1, the AC50 is reported as 0.2 µM (active). For CC(C)[C@@]1(NC(=O)[C@@H]2C[C@H]3c4cccc5[nH]cc(c45)C[C@@H]3N(C)C2)O[C@@]2(O)[C@H]3CCCN3C(=O)[C@H](Cc3ccccc3)N2C1=O, the AC50 was 3.98 µM (active) and 5.01 µM (active). For COc1cc(-c2ccc(=O)[nH]n2)ccc1OC(F)F, the AC50 was 15.8 µM (active). For NCCc1ccc(S(=O)(=O)F)cc1, the AC50 was “inactive”. With CC(C)C(=O)CP(=O)(O)O the activity, negative = inhibition was 8.85% [at 11.4 µM] (inactive). In the case of C=CCn1c(O)c(C(C)=NCCCN2CCOCC2)c(=O)[nH]c1=O, the AC50 is reported as “inactive”. C[C@@H]1O[C@@H](O[C@H]2C[C@@H](O)[C@@]3(CO)[C@H]4[C@H](O)C[C@]5(C)[C@@H](C6=CC(=O)OC6)CC[C@]5(O)[C@H]4CC[C@@]3(O)C2)[C@@H](O)[C@H](O)[C@H]1O was tested, and the activity, negative = inhibition was 30.3% [at 11.4 µM] (inactive). With C[N+]1([O-])[C@@H]2CC[C@H]1CC(OC(=O)[C@@H](CO)c1ccccc1)C2 (some centres undefined) the AC50 was “inactive”. For CCC1=C(C[C@H]2NCCc3cc(OC)c(OC)cc32)C[C@H]2c3ccccc3CCN2C1, the activity, negative = inhibition was -4.76% [at 11.4 µM] (inactive). For COc1cc(CCN)c(OC)c(OC)c1, the activity, negative = inhibition was 70.8% [at 11.4 µM] (inactive). For O=C(O)CCCc1ccc(N(CCCl)CCCl)cc1, the AC50 was “inactive”. In the case of O=C(Oc1ccc([N+](=O)[O-])cc1)N1CCC(N2CCCCC2)CC1, the AC50 is reported as “inactive”. O=c1cccc2n1CC1CNC[C@H]2C1 was tested, and the AC50 was “inactive”. For COc1ccc2[nH]cc(CCN(C)C)c2c1, the AC50 was “inactive”. In the case of C[C@H](N)[C@@H](O)c1ccccc1, the AC50 is reported as “inactive”. With O=P(O)(O)CCP(=O)(O)O the activity, negative = inhibition was 13.6% [at 11.4 µM] (inactive).
